Source: PubChem BioAssay (several laboratories)
Most compounds without a hit are left out; they make up all but 2.3% or so of the library.
SENP6 block: blocks the human protease SENP6; inhibition, % at 10 µM; Recombinant SENP6 catalytic domain, aminoluciferin luminescence; hit rate 1.8% among 330,000; Q9GZR1;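 active means inhibition above about 50% at the single tested dose, limit read from the data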;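 further: plate controls were DMSO wells with enzyme for no effect and DMSO wells lacking enzyme for full effect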
SENP8 block-1: SENP8 protease inhibition. Q96LD8. purified SENP8, Z-RLRGG-aminoluciferin cleavage, luminescence. inhibition, % at 10 µM. hit rate 1.2% among 330,000. AID 2540; in the data active means inhibition above about 50%
Target sequence (Q96LD8 whole entry, looked up): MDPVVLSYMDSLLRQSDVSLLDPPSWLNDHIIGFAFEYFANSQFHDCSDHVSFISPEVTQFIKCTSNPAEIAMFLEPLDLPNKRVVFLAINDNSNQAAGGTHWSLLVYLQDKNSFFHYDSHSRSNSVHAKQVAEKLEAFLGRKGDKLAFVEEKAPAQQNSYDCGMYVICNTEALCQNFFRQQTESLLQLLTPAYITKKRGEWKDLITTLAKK
LGR2 antag: inhibitors of bursicon-induced Drosophila LGR2 receptor cAMP signaling | hit rate 0.35% among 380,000 | HEK293 LGR2, CRE-luciferase, bursicon-stimulated, 4 h | inhibition, % at 9.99 µM | AID 720647;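 active means drop in luminescence signal, shown as inhibition above about 50% in the replicate tests, limit read from the data, passing the limit was not always enough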;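 further: agonist challenge used bursicon conditioned medium at about half maximal strength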
SENP7 block: SENP7 protease inhibition; hit rate 1.5% among 330,000; recombinant SENP7, Z-RLRGG-aminoluciferin luminescence, 40 min; inhibition, % at 5 µM; Q9BQF6; AID 434973;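 active means inhibition above about 50% at the single test dose, limit read from the data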;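 further: plate controls were DMSO with enzyme for no effect and no enzyme buffer wells for full effect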
SENP8 block-2: inhibitors of human SENP8 protease | hit rate 0.64% among 360,000 | recombinant SENP8, Nedd8 substrate fluorescence | Q96LD8 | AID 602440 | inhibition, % at 20 µM; in the data active means inhibition mostly above about 40%, no sharp cut-off; inactive means mostly below about 27%
HSP90 refold inh: blocks HSP90-mediated luciferase refolding in reticulocyte lysate. Rabbit reticulocyte lysate, luciferase refolding luminescence, 3 h. inhibition, % at 5.6 µM. hit rate 0.91% among 290,000. AID 1789;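 active means inhibition above the screen-wide mean plus 3 SD, computed separately per campaign, cut at about 16% in these data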;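 further: 0% = DMSO wells and 100% = 60 µM geldanamycin wells; inhibitors lower the luminescence because luciferase stays unfolded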
HSP90 inh confirm: HSP90 inhibition, confirmation assay. rabbit reticulocyte lysate, luciferase refolding luminescence, 3 h. hit rate 64% among 2,300. inhibition, % at 5.9 µM. shares compounds with HSP90 refold inh; in the data active means inhibition above about 18%;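 further: 0% = vehicle wells and 100% = reference inhibitor wells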
luciferase ctr: firefly luciferase inhibition, HSP90 counter-screen; AID 1847; inhibition, % at 5.9 µM; shares compounds with HSP90 refold inh; hit rate 48% among 2,300; purified native firefly luciferase, luminescence;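 active means inhibition above the mean inhibition of all tested sample wells plus 3 SD, cut at about 10% in these data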;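 further: 0% = DMSO with luciferase and 100% = wells lacking luciferase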
SENP8 conf: human SENP8 inhibition, confirmed; shares compounds with SENP7 block; Recombinant SENP8, Z-RLRGG-aminoluciferin luminescence, 60 min; inhibition, % at 12.5 µM; hit rate 40% among 6,200;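 active means mean inhibition across replicates above about 50%, limit read from the data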
SENP6 confirm: confirmation of human SENP6 protease inhibitors; shares compounds with SENP7 block; recombinant SENP6, Z-RLRGG-aminoluciferin luminescence; inhibition, % at 12.5 µM; hit rate 58% among 6,200; AID 488915
SENP7 conf: confirmation of human SENP7 protease inhibitors | hit rate 69% among 6,200 | inhibition, % at 12.5 µM | recombinant SENP7, Z-RLRGG-aminoluciferin luminescence, 40 min | AID 488917 | shares compounds with SENP7 block
Casp3 SENP sel: selectivity test for SENP inhibitors: human caspase-3 inhibition | shares compounds with SENP7 block | inhibition, % at 12.5 µM | purified caspase-3, Z-DEVD-aminoluciferin luminescence, 60 min | hit rate 60% among 6,200 | AID 488918;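 active means mean inhibition above about 50%, limit read from the data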;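 further: plate controls were enzyme with DMSO for no effect and wells without caspase-3 for full effect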
Target sequence (P42574 28-227 limits assumed): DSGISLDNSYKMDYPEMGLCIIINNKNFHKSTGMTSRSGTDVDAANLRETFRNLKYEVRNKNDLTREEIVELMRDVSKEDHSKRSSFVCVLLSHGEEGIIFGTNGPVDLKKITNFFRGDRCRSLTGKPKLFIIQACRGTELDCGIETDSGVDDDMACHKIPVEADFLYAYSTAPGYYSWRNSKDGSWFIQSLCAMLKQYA
Luc interf: counter-screen for SENP inhibitors: luminescence interference. shares compounds with SENP7 block. Pre-incubated SENP8/Z-RLRGG-aminoluciferin, luciferase luminescence interference. inhibition, % at 12.5 µM. hit rate 39% among 6,200;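 active means mean inhibition above about 50% when retested at one dose, limit read from the data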;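 further: plate controls were DMSO wells with completed reaction for no effect and substrate without enzyme for full effect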
* = called active by the depositor; i = inactive; . = no result given.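 How the source made its calls, unless noted: active means mean inhibition above about 50% in the one-dose retest (limit read from the data); inactive means the rest.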

SMILES	SENP6 block	SENP8 block-1	LGR2 antag	SENP7 block	SENP8 block-2	HSP90 refold inh	HSP90 inh confirm	luciferase ctr	SENP8 conf	SENP6 confirm	SENP7 conf	Casp3 SENP sel	Luc interf
c1ccc2c(c1)CCN(c1nc3cc4c(cc3s1)OCCO4)C2	97*	96*	.	99*	-340	54*	73*	74*	98*	99*	102*	97*	83*
CCOc1ccc(NC(=O)c2ccc(N)cc2)cc1	6	8	-55	5	-1	-7	.	.	.	.	.	.	.
O=C(Cc1ccc(Cl)cc1)NCc1ccccc1Cl	-1	4	-54	-2	6	-5	.	.	.	.	.	.	.
O=C1CCCc2c1[nH]c1ccccc21	-3	-4	.	0	-51	-2	.	.	.	.	.	.	.
CCOc1ccc(NC(=O)Nc2ccccc2C(N)=O)cc1	98*	91*	4	100*	11	32*	42*	38*	95*	97*	102*	98*	32
C[C@@H]1CN([C@@H](C)CO)C(=O)Cc2cc(NC(=O)Nc3ccc(F)cc3)ccc2O[C@H]1CN(C)C(=O)Nc1cccc2ccccc12	.	.	-9	.	.	.	.	.	.	.	.	.	.
Cc1cc(C(=O)Nc2ccc(Cl)cc2)c(C)n1-c1ccccc1	93*	89*	82*	91*	7	81*	81*	80*	91*	98*	102*	88*	30
CNC(=O)C[C@H]1CC[C@H]2[C@@H](COc3ccc(NC(=O)Nc4cccc(F)c4)cc3C(=O)N2C)O1	.	.	10	.	.	.	.	.	.	.	.	.	.
O=C(c1cc(-c2ccc(Cl)cc2Cl)on1)N1CCCC1	87*	78*	75*	75*	10	37*	55*	57*	-8	45	51*	30	48
Cc1nn(-c2ccccc2)c2sc(C(=O)O)cc12	-9	3	.	1	18	3	.	.	.	.	.	.	.
Cc1ccccc1C(=O)Nc1ccc(O)cc1C(=O)O	-14	2	-18	1	8	0	.	.	.	.	.	.	.
COc1cccc(/C=C2\Oc3ccc(O)cc3C2=O)c1O	71*	56*	66*	64*	-175	17*	33*	34*	72*	69*	90*	72*	16
Cc1ccc(-c2cnc3ccccc3n2)cc1C	94*	95*	19	98*	-49	29*	64*	58*	97*	100*	103*	96*	48
N/C(=N\OC(=O)Cc1ccccc1[N+](=O)[O-])c1ccccn1	0	2	11	-3	6	2	.	.	.	.	.	.	.
CC(C)Oc1ccc(C(=O)Nc2nc3ccccc3[nH]2)cc1	97*	97*	94*	100*	0	83*	90*	85*	91*	99*	103*	98*	68*
Cc1cc(-c2ccccc2)c2c(=O)[nH][nH]c2n1	-12	-7	-11	-10	6	18*	-8	-17	.	.	.	.	.
C[C@@H]1CN([C@@H](C)CO)C(=O)c2cc(NC(=O)C3CCCCC3)ccc2O[C@@H](C)CCCCO[C@H]1CN(C)Cc1ccccc1	.	.	14	.	.	.	.	.	.	.	.	.	.
C[C@H]1CN([C@@H](C)CO)C(=O)c2cc(C#Cc3ccccc3F)cnc2O[C@H]1CN(C)C(=O)c1ccc2c(c1)OCO2	.	.	20	.	.	.	.	.	.	.	.	.	.
